Results filed as inconclusive are left out. The source made the active and inactive calls. The calls were made as follows: active = hit-call score of the fitted dose curve at least 0.9, where 1 is the maximum; inconclusive = response in the unintended direction; inactive = score below 0.9.

Sequence of Estrogen receptor beta (Homo sapiens) (Q92731 whole entry, looked up, the tested form may be a part): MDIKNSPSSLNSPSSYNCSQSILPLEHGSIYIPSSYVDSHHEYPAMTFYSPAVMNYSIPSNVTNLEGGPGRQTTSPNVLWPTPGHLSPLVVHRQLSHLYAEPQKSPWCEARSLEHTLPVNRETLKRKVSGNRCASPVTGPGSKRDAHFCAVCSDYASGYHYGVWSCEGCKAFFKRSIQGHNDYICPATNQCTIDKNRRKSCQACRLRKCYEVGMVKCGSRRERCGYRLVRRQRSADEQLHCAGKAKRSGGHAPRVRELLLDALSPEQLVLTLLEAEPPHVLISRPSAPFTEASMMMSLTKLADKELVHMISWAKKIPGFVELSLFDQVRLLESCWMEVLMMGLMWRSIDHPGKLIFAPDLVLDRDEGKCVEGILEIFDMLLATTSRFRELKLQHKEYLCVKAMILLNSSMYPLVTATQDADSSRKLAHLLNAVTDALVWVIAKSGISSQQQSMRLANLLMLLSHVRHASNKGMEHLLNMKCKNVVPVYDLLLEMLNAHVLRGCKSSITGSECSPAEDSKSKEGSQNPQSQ
Sequence of Glucocorticoid receptor (Homo sapiens) (P04150 whole entry, looked up): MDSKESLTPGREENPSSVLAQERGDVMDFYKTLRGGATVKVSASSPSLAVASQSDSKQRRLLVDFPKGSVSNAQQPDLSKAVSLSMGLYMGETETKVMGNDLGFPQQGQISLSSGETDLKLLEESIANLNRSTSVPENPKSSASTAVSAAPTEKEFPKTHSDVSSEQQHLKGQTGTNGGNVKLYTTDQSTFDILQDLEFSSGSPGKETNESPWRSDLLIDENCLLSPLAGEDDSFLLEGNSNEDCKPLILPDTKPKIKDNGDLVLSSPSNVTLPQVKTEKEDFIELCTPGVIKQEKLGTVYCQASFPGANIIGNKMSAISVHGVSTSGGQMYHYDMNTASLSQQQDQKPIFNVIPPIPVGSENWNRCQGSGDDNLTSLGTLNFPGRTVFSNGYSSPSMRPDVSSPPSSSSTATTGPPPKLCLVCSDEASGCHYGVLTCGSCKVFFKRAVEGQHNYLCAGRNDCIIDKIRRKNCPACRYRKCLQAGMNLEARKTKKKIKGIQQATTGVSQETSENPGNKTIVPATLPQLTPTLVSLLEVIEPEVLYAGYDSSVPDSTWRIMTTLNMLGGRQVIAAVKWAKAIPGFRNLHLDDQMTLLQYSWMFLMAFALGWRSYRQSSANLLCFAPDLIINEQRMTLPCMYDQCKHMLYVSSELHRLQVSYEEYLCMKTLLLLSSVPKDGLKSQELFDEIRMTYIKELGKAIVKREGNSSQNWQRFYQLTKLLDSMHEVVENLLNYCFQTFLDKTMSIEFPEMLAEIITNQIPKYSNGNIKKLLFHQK
Sequence of Nuclear receptor subfamily 1 group I member 2 (Homo sapiens) (O75469 whole entry, looked up): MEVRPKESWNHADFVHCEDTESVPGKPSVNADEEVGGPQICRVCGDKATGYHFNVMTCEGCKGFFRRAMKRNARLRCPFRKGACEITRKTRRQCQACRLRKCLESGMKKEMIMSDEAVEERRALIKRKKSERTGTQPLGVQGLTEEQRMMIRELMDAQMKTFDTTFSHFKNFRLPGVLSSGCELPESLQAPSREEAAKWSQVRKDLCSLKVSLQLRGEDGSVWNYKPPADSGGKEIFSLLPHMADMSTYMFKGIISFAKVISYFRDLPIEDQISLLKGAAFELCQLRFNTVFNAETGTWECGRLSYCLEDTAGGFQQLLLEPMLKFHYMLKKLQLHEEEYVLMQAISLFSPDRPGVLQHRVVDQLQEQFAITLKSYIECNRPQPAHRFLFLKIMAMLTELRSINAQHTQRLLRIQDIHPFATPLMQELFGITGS
Sequence of Peroxisome proliferator-activated receptor gamma (Homo sapiens) (P37231 whole entry, looked up): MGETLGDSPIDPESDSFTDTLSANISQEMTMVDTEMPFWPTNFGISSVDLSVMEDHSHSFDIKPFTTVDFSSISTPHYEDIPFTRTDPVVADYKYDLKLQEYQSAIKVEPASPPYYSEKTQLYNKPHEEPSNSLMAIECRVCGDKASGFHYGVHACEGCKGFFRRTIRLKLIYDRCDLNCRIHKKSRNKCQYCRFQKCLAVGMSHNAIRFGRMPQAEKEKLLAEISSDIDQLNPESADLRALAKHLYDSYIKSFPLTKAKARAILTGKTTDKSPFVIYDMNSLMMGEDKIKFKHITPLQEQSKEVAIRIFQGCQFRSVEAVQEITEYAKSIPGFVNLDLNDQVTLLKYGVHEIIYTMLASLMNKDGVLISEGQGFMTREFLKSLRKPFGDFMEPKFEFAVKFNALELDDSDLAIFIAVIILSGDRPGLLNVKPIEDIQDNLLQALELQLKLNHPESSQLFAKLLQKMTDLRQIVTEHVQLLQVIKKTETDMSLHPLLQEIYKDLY

One experiment has as its target Estrogen receptor beta (Homo sapiens) (UniProt Q92731). Nature of the experiment: OT_ER_ERbERb_0480: Odyssey Thera (OT) 8-hour HEK293T Protein-Complementation Assay for Estrogen Receptor-beta/-beta Homodimer (AID 2283357).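 Also: active means signal gain over DMSO baseline.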 A digest of the protocol:
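ER-beta LBD homodimer PCA stably expressed in HEK293T; 8 h compound exposure, then formaldehyde fixation and Draq5 staining. Gain in nuclear/cytoplasmic fluorescence intensity versus DMSO vehicle, read on laser scanning cytometer.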
For `CC(C)CCCCCCCOC(=O)c1ccc(C(=O)OCCCCCCCC(C)C)c(C(=O)OCCCCCCCC(C)C)c1`, the result was inactive.

`CCCCCC(CO)CCC` (stereo not drawn): the compound was called inactive.

Take `O=C(Cl)c1cccc(C(=O)Cl)c1`: the compound was classed as inactive.

As to `O=C(Oc1ccccc1)c1ccc(O)cc1`, the AC50 was 2.42 µM (active).

In another experiment the target is Glucocorticoid receptor (Homo sapiens) (UniProt P04150). The experiment is described as follows: NVS_NR_hGR: NovaScreen (NVS) Nuclear Receptor Binding Assay for human Glucocorticoid Receptor (GR) (AID 2283363). As for the experimental part:
NVS_NR_hGR is a biochemical, single-readout assay that uses extracted gene-proteins in a cell-free assay. Measurements were taken 16 hours after chemical dosing in a 96-well plate.NVS_NR_hGR is one of one assay component(s) measured or calculated from the NVS_NR_hGR assay. It is designed to make measurements of radioligand binding, a form of binding reporter, as detected with scintillation counting signals by Filter-based radiodetection technology.Data from the assay component NVS_NR_hGR was analyzed into 1 assay endpoint. This assay endpoint, NVS_NR_hGR, was analyzed in the positive analysis fitting direction relative to DMSO as the negative control and baseline of activity. Using a type of binding reporter, loss-of-signal activity can be used to understand changes in the binding as they relate to the gene NR3C1. Furthermore, this assay endpoint can be referred to as a primary readout, because the performed assay has only produced 1 assay endpoint. To generalize the intended target to other relatable targets, this assay endpoint is annotated to the nuclear receptor intended target family, where the subfamily is steroidal.
Binding assays used specific radioligands (tritiated, iodinated) with non-radioactive competitive displacement ligands in agonist or antagonist protocols (as indicated) and various reference compounds and inhibitors to titrate specific binding to receptors and transporters. Most enzyme assays (CYPs, kinases, phosphatases, proteases, HDACs) used recombinant protein and specific substrates (fluorescence mostly, some colorimetric and radioactive) and inhibitors, followed by a biochemical separation of substrate and product. All assays for the biochemical HTS were initially run in duplicate at a single concentration (10 uM for CYP450 assays and 25 uM for all others). […] Each assay was run with positive and negative controls, and concurrent controls on every plate. The follow-up (secondary) screen tested active chemical-pairs in concentration series, as well as a few additional assays not tested in the primary screen, some selected negative inactives, and several cases re-run in the concentration series for confirmatory purposes.
`CC(C)C[C@H]1C(=O)N2CCC[C@H]2[C@]2(O)O[C@](NC(=O)[C@@H]3C=C4c5cccc6[nH]c(Br)c(c56)C[C@H]4N(C)C3)(C(C)C)C(=O)N12`: the AC50 was 1.44 µM (active).

For the compound `O=C1OC2(c3cc(Br)c(O)c(Br)c3Oc3c2cc(Br)c(O)c3Br)c2c(Cl)c(Cl)c(Cl)c(Cl)c21`, the AC50 was 3.83 µM (active).

For the compound `Cc1ccc(C=O)cc1`, the compound was classed as inactive.

For another experiment, the target named is Nuclear receptor subfamily 1 group I member 2 (Homo sapiens) (UniProt O75469). Nature of the experiment: NVS_NR_hPXR: NovaScreen (NVS) Nuclear Receptor Binding Assay for human Pregnane X Receptor (PXR) (AID 2283365).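 Also: a drop in FRET signal versus DMSO baseline means the compound binds.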 A digest of the protocol:
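Human PXR protein, cell-free; compound added, incubated 2 h, TR-FRET read. Signal decrease vs DMSO = binding. Screened 25 uM duplicate, actives re-run as dilution series.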
Consider `COc1cc(C(C)(C)C)c(O)c(C(C)(C)C)c1`, for which the call was inactive.

For the compound `CC(C)C[C@H]1C(=O)N2CCC[C@H]2[C@]2(O)O[C@](NC(=O)[C@@H]3C=C4c5cccc6[nH]c(Br)c(c56)C[C@H]4N(C)C3)(C(C)C)C(=O)N12`, the AC50 was 1.04 µM (active).

In the case of `NC(=O)NC1NC(=O)NC1=O` (stereo not drawn), the compound was classed as inactive.

In the case of `CSc1nc(NC2CC2)nc(NC(C)(C)C)n1`, the AC50 is 3.05 µM (active).

In a further experiment the target is guinea pig Sigma Receptor, Non-selective Binding, SIGMAR1 (gene 100135589) (UniProt Q60492). The experiment is described as follows: NVS_OR_gSIGMA_NonSelective: NovaScreen (NVS) Nuclear Receptor Binding Assay for guinea pig Sigma Receptor, Non-selective Binding (AID 2283367). A digest of the protocol: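 Guinea pig brain membrane sigma sites were labelled with a radioligand, and bound radioactivity was counted after filtration 1 h post-dose. Compounds were screened at 25 uM in duplicate, then retested as concentration series when active.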
Sequence of guinea pig Sigma Receptor, Non-selective Binding, SIGMAR1 (gene 100135589) (Q60492 whole entry, looked up): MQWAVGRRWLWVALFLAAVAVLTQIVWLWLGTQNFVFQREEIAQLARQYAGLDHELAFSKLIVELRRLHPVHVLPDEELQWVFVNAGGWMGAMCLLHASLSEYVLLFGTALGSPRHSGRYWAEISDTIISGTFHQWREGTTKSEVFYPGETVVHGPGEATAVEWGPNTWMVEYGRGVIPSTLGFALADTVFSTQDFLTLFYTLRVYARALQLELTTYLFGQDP
As to `O=C=NC1CCC(CC2CCC(N=C=O)CC2)CC1` (stereo not drawn), the AC50 is 16.5 µM (active).

Consider `CCn1c2ccccc2c2cc(N)ccc21`, for which the AC50 is 12.3 µM (active).

As for `c1ccc2sc(SN(C3CCCCC3)C3CCCCC3)nc2c1`, the AC50 was 5.3 µM (active).

As for `CC(C)=CCO`, the compound was called inactive.

Turning to `O=P(c1ccccc1)(c1ccccc1)c1ccccc1`, the AC50 is 6.83 µM (active).

Another experiment addresses Peroxisome proliferator-activated receptor gamma (Homo sapiens) (UniProt P37231). The experiment is described as follows: NVS_NR_hPPARg: NovaScreen (NVS) Nuclear Receptor Binding Assay for human Peroxisome Proliferator-activated Receptor gamma (PPARg) (AID 2283370). A digest of the protocol: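 Chemicals were tested first in duplicate at 25 uM, then in concentration series if active. Binding to cell-free PPARg protein was measured by fluorescence polarization after 2 h, with loss of signal scored against DMSO.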
For `CC(C)CCCCCCCOC(=O)c1ccc(C(=O)OCCCCCCCC(C)C)c(C(=O)OCCCCCCCC(C)C)c1`, the call was inactive.

On to `CCCCCC(CO)CCC` (stereo not drawn), for which the result was inactive.

For the compound `O=C(Oc1ccccc1)c1ccc(O)cc1`, the compound was called inactive.

`O=C1C(c2[nH]c3ccc(S(=O)(=O)O)cc3c2O)=Nc2ccc(S(=O)(=O)O)cc21`: the result was inactive.

As for `COC(C)CCO` (stereo not drawn), the call was inactive.

For a further experiment, the target named is human Dopamine Transporter (DAT), SLC6A3 (gene 6531) (UniProt Q01959). Nature of the experiment: NVS_TR_hDAT: NovaScreen (NVS) Transporter Assay for human Dopamine Transporter (DAT) (AID 2283374).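 Also: activity means loss of bound radioligand signal relative to DMSO.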 A digest of the protocol: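 Duplicate single-point screening at 25 uM preceded concentration-series follow-up of actives. Binding was measured by competitive displacement of a radioligand from DAT protein, filter-counted by scintillation 1 h after dosing. Decrease relative to DMSO taken as activity.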
Sequence of human Dopamine Transporter (DAT), SLC6A3 (gene 6531) (Q01959 whole entry, looked up): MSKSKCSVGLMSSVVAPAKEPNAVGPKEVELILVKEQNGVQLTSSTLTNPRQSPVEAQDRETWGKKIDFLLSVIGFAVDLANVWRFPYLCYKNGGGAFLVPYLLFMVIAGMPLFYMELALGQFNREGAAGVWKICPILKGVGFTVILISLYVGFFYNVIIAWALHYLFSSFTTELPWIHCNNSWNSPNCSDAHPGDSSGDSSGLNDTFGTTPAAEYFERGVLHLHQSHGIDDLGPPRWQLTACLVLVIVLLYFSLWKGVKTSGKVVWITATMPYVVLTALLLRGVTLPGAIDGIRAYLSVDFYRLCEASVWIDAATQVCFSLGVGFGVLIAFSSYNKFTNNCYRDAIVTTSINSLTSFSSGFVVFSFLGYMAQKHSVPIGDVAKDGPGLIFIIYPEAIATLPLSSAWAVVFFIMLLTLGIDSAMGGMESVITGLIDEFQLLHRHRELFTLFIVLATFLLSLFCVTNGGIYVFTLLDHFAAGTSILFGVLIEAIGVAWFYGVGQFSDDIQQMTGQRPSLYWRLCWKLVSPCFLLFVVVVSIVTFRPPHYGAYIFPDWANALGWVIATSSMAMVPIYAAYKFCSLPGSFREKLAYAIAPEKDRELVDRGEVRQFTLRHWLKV
For `Cc1ccc(O)c(C(C)(C)C)c1`, the AC50 was 25 µM (active).

Turning to `O=C(Cl)c1cccc(C(=O)Cl)c1`, the compound was called inactive.

Turning to `CNC[C@H](O)c1cccc(O)c1`, the AC50 is 25 µM (active).

The target of a further experiment is rat Serotonin Transporter (SERT), Slc6a4 (gene 25553) (UniProt P31652). Nature of the experiment: NVS_TR_rSERT: NovaScreen (NVS) Transporter Assay for rat Serotonin Transporter (SERT) (AID 2283375). A digest of the protocol: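 Filtration-based radiodetection quantified loss of specific radioligand binding in rat forebrain membranes after 1 hour of chemical exposure, relative to DMSO. Chemicals were first tested in duplicate at 25 uM.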
Sequence of rat Serotonin Transporter (SERT), Slc6a4 (gene 25553) (P31652 whole entry, looked up): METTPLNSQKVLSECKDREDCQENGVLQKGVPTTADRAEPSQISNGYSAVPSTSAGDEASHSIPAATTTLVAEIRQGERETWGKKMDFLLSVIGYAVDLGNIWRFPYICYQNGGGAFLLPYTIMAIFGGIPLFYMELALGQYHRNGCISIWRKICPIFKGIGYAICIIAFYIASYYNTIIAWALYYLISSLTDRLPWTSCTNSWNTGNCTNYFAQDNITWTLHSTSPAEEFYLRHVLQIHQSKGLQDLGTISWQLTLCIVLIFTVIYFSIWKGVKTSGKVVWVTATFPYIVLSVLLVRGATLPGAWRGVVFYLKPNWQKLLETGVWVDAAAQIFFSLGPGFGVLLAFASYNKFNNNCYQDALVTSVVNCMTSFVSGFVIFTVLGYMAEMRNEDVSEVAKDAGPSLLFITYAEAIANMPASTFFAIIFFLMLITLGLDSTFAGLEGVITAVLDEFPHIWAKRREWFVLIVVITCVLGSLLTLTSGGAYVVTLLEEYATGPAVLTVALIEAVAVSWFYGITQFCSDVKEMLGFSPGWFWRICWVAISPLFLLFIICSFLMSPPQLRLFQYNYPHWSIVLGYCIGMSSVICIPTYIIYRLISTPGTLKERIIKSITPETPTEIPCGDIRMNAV
Consider `CN(CCOc1ccc(CC2SC(=O)NC2=O)cc1)c1ccccn1` (stereo not drawn), for which the AC50 was 2.07 µM (active).

With `O=C=NC1CCC(CC2CCC(N=C=O)CC2)CC1` (stereo not drawn), the compound was called inactive.

Turning to `CCn1c2ccccc2c2cc(N)ccc21`, the AC50 was 39.3 µM (active).

As for `Cc1cccc(C)c1C`, the compound was called inactive.

Values taken from PubChem BioAssay (EPA / NIEHS).
